# Values joined by “and” are separate entries in the source; they are usually repeats but may differ in a detail not shown here. Equal entries are not always repeated. The list shows a part of the results. Records with an inconclusive call do not appear. Active and inactive are the calls of the source.
# Legend:
# [1] = inhibitors of TNFa-induced NFkB p65 translocation, primary screen, imaging, HUVEC, MLSMR starter and 10KST1 sets (AID 438;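 active means inhibition above 20% together with a positive visual image hit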;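 further: compound added about 3h40 before a 20 min TNFalpha stimulation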;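 on inhibition: signal is the nuclear over cytoplasmic p65 intensity ratio per well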); details: HUVEC TNFa-induced p65 nuclear translocation; cell count: measured here: nuclei count (cytotoxicity indicator), at 2.08 µM unless noted; inhibition: at 2 µM, stronger effect = higher value unless noted
# [2] = reduction of polyQ htt aggregates in cells – imaging, exon1htt(103Q)mCFP cells, high-content imaging, primary screen (AID 483;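 active means visual image review flags a hit and inhibition of aggregation exceeds 20%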;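 further: compound exposure lasted 3 days before fixation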;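 on nuclei count: percent of the per-plate median nuclei count of sample wells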); details: exon1htt(103Q)mCFP cell line, aggregate imaging, at 2 µM; inhibition of aggregation: stronger effect = higher value; nuclei count: measured here: cell count, toxicity
# [3] = endothelial E-selectin expression blockers – imaging, HUVEC, immunofluorescence, MLSMR starter and 10KST1 sets, primary screen (AID 487;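 active means visually confirmed hit in the image check and inhibition above 20%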;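 on inhibition: signal is fraction of cell area covered by stained E-selectin grains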;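 on nuclei count: 100% = median nuclei count of all wells on the same plate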); details: HUVEC TNFalpha-induced E-selectin immunofluorescence imaging, at 2 µM; inhibition: stronger effect = higher value; nuclei count: measured here: cell number, toxicity
# [4] = Primary imaging screen for DUSP6 inhibitors that restore phospho-Erk in transfected HeLa cells, chemical complementation (AID 609;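 active means compounds giving at least 50% inhibition in the cell-based MKP-3 phosphatase rescue imaging test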;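 on inhibition: phospho-Erk level distribution per well compared with pooled transfected vehicle control wells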); details: HeLa MKP-3 transfected, phospho-Erk imaging KS statistic, at 10 µM
# [5] = molecular target: Dual specificity protein phosphatase 6 (Homo sapiens) (UniProt Q16828); experiment: as above; details: HeLa MKP-3 transfected, phospho-Erk imaging KS statistic, at 10 µM, stronger effect = higher value
# [6] = molecular target: Voltage-gated potassium channel subunit beta-2 (Rattus norvegicus) (UniProt P62483); experiment: inhibitors of rat Kvbeta2 reductase activity – biochemical, NADPH fluorescence, primary screen (AID 622;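 active means fluorescence slope higher than the sample average by over 3 SD, cut at about -0.22 in these data, passing the limit was not always enough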;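 further: slope of raw intensity against log time taken from 70 to 1610 s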); details: recombinant KvBeta, 4-cyanobenzaldehyde reduction, at 10 µM, stronger effect = higher value
# [7] = molecular target: Voltage-gated potassium channel subunit beta-2 (Rattus norvegicus) (UniProt P62483); experiment: enhancers of rat Kvbeta2 NADPH turnover – biochemical, NADPH fluorescence, primary screen (AID 623;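 active means NADPH fluorescence slope more negative than the mean of all samples by about 3 SD, 99.7% confidence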;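 further: fluorescence intensity change per second fitted from 20 to 320 s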); details: Recombinant KvBeta, NADPH fluorescence decrease slope, 10 min; at 10 µM; stronger effect = lower value
# [8] = molecular target: Alpha-2C adrenergic receptor (Homo sapiens) (UniProt P18825); experiment: compounds altering alpha2C-coupled GIRK flux – cell-based, HEK293 alpha2C/GIRK1/2, thallium flux, primary screen (AID 624;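 active means fluorescence slope after compound addition differing from the mean of all screened samples at 99.7% confidence, in either direction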;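 further: slope of fluorescence ratio to pre-addition baseline per second over 15 to 24 s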); details: thallium flux BTC fluorescence, at 10 µM, actives lie on both sides
# [9] = inhibitors of larval lipid processing in zebrafish, primary screen, whole organism, PED6 fluorescence, gall bladder and intestine (AID 686;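 active means a full or partial loss of lipid-probe fluorescence in the fish gall bladder, intestine or both, judged by eye; inactive means no fluorescence loss, or compound toxic to the fish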;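 further: larvae 5 to 7 days old with five fish per well; signal comes from phospholipase A2 cleavage of quenched PED6 carried via bile; overnight exposure to compound and PED6 before scoring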); details: Zebrafish larvae PED6 lipid processing, fluorescence scoring
# [10] = loss of swimming-algae plug formation – whole organism, Chlamydomonas reinhardtii, WT vs cilia-less mutant, absorbance, 96-well, primary screen (AID 463189); details: Chlamydomonas reinhardtii gravitaxis, OD600 absorbance, 2 days; at 10 µM; stronger effect = higher value;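 further: 0% = wild type cc124 cells in DMSO and 100% = ciliumless bld1 mutant cells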
# [11] = blockers of RIG-like receptor reporter activation – cell-based, Sendai virus stimulus, luciferase, 10K MLSCN set, TLR/RLR signaling modifier project, primary screen (AID 602276;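 active means inhibition at or above 50% at 10 µM; inactive means inhibition below 50%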;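 further: firefly luciferase from ISG56 promoter only with Renilla not read in this screen; 0% = Sendai virus plus DMSO and 100% = medium plus DMSO without virus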); details: HEK293 RL24 IRF3 luciferase reporter, at 10 µM, stronger effect = higher value
# [12] = TLR3 IRF3 reporter activation blockers – cell-based, poly I:C stimulus, luciferase, 10K MLSCN set, primary screen (AID 602277;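 active means inhibition of the reporter signal at or above 50%; inactive means inhibition below 50%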); details: HEK293-TLR3 RL24 IRF3 luciferase reporter, at 10 µM, stronger effect = higher value
# [13] = molecular target: Muscarinic acetylcholine receptor M4 (Homo sapiens) (UniProt P08173); experiment: M4-linked GIRK flux change, two-sided – cell-based, HEK293 M4/GIRK, thallium flux, BTC-AM, M4 allosteric agonist project, primary screen (AID 625;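 active means fluorescence slope after compound addition differing from the mean of all tested samples at 99.7% confidence, mostly higher but some lower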;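 further: thallium influx through GIRK channels coupled to M4 in HEK293 cells with BTC-AM dye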); details: at 10 µM, actives lie on both sides
# [14] = molecular target: Solute carrier family 12 member 5 (Homo sapiens) (UniProt Q9H2X9); experiment: retest of KCC2 transport modulators without sodium – cell-based, HEK293 KCC2, thallium flux, secondary assay, confirmation (AID 1713;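 active means thallium flux slope above the same plate's solvent-only control mean plus 3 SD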); details: FluoZin2 fluorescence, at 10 µM, stronger effect = higher value
# PubChem AID 1714 = details: HEK293-KCC2 + bumetanide/ouabain, thallium flux FluoZin2; at 10 µM; stronger effect = higher value
# [15] = molecular target: Solute carrier family 12 member 5 (Homo sapiens) (UniProt Q9H2X9); experiment: retest of KCC2 transport modulation, ouabain-free – cell-based, HEK293 KCC2, thallium flux, FluoZin2, secondary assay 2, confirmation (AID 1715;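 active means thallium flux slope more than 3 SD above or below the plate's solvent-only control mean, mostly below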;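 further: raw slope with 0.1% DMSO as baseline and bumetanide as block control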); details: HEK293-KCC2, thallium flux FluoZin2 fluorescence; at 10 µM; actives lie on both sides
# [16] = compound effects on native HEK Tl+ uptake – HEK cells, counterscreen 1, counter-screen for KCC2 modulator project, confirmation (AID 1716;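 active means thallium flux rate significantly above the same plate's solvent-only control wells, beyond their mean plus 3 SD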); details: HEK293 parental cells, thallium flux FluoZin2, ouabain; at 10 µM; baseline-ratio fluorescence slope, 10–20 s after thallium
# [17] = molecular target: Solute carrier family 12 member 5 (Homo sapiens) (UniProt Q9H2X9); experiment: modulation of KCC2 thallium flux in HEK cells – cell-based, ouabain, retest, confirmation (AID 1717;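 active means thallium flux slope beyond 3 SD from same-plate DMSO control mean in most replicates, usually higher, sometimes lower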;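 further: slope of initial-normalized fluorescence between seconds 10 and 20 after thallium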); details: HEK293-KCC2, thallium flux FluoZin2 fluorescence, at 10 µM, bidirectional: low = inhibitor, high = activator
# [18] = native HEK Tl+ uptake effects, second counter-screen – HEK cells, counterscreen 2, counter-screen for KCC2 modulator project, confirmation (AID 1718;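 active means thallium flux slope above the same plate's solvent-control mean plus 3 SD in both duplicate wells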;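 further: run without ouabain in cells lacking the KCC2 cotransporter; slope of fluorescence scaled to its starting value between 10 and 20 s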); details: HEK293 parental, thallium flux FluoZin-2 fluorescence slope; at 10 µM
# [19] = measured here: cell density z-score
# [20] = measured here: nuclear c-Myc green intensity z-score
# [21] = measured here: nuclear pErk red intensity z-score, stronger effect = higher value
# Dual specificity protein phosphatase 6 (Homo sapiens), sequence (Q16828 whole entry, looked up): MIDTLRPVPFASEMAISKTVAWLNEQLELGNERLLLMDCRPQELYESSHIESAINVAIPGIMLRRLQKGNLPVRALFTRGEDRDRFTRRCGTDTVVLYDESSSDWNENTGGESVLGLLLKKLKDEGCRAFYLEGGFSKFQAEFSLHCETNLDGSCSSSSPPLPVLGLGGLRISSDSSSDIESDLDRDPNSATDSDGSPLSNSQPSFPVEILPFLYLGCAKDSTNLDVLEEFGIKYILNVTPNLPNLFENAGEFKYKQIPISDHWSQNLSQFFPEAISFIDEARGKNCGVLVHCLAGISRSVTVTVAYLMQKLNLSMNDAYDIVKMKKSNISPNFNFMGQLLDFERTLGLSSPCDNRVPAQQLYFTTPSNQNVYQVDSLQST
# Solute carrier family 12 member 5 (Homo sapiens), sequence (Q9H2X9 whole entry, looked up): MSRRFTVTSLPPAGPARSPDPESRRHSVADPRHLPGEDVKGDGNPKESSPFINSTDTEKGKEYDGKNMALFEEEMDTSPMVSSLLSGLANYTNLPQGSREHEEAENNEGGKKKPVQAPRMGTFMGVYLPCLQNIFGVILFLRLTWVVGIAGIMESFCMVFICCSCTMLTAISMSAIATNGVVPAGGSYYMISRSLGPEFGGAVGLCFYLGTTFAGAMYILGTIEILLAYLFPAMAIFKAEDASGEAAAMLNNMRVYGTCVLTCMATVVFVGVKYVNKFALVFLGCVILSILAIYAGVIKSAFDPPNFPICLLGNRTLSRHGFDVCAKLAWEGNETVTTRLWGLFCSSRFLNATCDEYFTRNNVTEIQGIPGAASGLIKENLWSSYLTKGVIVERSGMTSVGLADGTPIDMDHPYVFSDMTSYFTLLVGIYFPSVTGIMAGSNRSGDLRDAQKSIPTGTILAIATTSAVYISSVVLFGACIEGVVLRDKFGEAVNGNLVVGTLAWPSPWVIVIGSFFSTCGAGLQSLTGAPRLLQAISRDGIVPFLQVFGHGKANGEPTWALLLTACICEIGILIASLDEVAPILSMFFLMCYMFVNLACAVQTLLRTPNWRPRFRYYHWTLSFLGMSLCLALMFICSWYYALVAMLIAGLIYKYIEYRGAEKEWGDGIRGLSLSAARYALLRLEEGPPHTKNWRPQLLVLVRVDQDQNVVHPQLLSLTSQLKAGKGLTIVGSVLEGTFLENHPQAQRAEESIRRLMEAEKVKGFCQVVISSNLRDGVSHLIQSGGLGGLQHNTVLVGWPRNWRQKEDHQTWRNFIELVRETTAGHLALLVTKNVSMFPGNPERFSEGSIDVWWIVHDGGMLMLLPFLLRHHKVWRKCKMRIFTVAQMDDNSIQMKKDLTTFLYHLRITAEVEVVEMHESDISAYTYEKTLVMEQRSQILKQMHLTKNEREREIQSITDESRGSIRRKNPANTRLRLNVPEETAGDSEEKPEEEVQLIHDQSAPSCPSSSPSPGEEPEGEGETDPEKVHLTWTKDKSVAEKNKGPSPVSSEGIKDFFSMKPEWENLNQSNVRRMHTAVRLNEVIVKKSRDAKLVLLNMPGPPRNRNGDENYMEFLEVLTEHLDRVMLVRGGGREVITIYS
# Alpha-2C adrenergic receptor (Homo sapiens), sequence (P18825 whole entry, looked up): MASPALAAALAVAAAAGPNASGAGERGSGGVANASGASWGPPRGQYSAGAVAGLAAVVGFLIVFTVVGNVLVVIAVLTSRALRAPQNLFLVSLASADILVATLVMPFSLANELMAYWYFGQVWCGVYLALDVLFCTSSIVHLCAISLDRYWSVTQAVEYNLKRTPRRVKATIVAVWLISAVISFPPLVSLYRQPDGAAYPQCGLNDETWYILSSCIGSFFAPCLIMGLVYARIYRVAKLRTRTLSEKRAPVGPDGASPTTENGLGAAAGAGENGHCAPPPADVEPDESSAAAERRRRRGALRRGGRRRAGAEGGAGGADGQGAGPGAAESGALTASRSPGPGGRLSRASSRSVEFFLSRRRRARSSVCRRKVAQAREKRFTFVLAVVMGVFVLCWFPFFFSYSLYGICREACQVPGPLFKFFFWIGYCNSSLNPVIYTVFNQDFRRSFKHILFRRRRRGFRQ
# Voltage-gated potassium channel subunit beta-2 (Rattus norvegicus), sequence (P62483 whole entry, looked up): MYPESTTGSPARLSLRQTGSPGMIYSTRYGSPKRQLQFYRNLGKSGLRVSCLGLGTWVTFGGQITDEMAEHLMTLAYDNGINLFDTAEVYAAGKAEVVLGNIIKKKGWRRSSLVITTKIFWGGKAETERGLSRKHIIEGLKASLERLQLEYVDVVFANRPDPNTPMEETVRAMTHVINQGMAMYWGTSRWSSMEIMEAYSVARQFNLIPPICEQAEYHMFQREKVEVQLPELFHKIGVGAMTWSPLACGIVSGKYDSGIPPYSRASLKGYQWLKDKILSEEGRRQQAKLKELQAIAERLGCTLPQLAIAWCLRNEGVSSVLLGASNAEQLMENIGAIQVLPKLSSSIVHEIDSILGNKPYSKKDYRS
# Muscarinic acetylcholine receptor M4 (Homo sapiens), sequence (P08173 whole entry, looked up): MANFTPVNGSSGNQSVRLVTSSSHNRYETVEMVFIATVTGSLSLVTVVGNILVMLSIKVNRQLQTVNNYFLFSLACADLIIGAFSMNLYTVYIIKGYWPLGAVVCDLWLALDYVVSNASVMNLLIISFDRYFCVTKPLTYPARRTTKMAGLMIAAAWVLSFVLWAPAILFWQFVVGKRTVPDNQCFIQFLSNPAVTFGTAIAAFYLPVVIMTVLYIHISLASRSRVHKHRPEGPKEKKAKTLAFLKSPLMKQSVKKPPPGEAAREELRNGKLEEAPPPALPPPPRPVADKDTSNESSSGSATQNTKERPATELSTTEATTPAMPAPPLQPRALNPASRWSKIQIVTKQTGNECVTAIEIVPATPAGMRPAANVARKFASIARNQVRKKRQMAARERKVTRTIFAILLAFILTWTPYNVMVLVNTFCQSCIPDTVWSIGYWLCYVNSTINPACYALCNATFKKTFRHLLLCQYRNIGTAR
compound,measurement,setting,value
CCOc1ccc(-n2c(O)c(C=NCCN3CCNCC3)c(=O)[nH]c2=O)cc1,cell count,[1],537
same,inhibition,[1],3.2% (inactive)
same,inhibition of aggregation,[2],-17.4% (inactive)
same,nuclei count,[2],96.7%
same,inhibition,[3],-38.9% (inactive)
same,nuclei count,[3],144%
same,z-score,[4]; [19],-0.956
same,z-score,[4]; [20],-1.36
same,z-score,[4]; [21],0.949
same,inhibition,[5],-4.7% (inactive)
same,fluorescence slope,[6],-0.351 (inactive)
same,NADPH fluorescence slope,[7],-8.4e-06 (inactive)
same,slope,[8],0.00537 (inactive)
same,outcome,[9],inactive
same,inhibition,[10],8.26% (inactive)
same,inhibition,[11],14.4% (inactive)
same,inhibition,[12],22.5% (inactive)
C#CCN(C)C(C)Cc1ccccc1 (stereo unspecified),cell count,[1],624
same,inhibition,[1],-1.1% (inactive)
same,inhibition of aggregation,[2],13.6% (inactive)
same,nuclei count,[2],96.7%
same,inhibition,[3],-90.1% (inactive)
same,nuclei count,[3],124%
same,z-score,[4]; [19],-0.521
same,z-score,[4]; [20],1.36
same,z-score,[4]; [21],0.296
same,inhibition,[5],8% (inactive)
same,fluorescence slope,[6],-0.447 (inactive)
same,NADPH fluorescence slope,[7],-7.1e-05 (inactive)
same,slope,[8],0.00486 (inactive)
same,outcome,[9],inactive
same,inhibition,[10],10.4% (inactive)
same,inhibition,[11],16.5% (inactive)
same,inhibition,[12],40.6% (inactive)
CC1=NOC2(C)Nc3ncnn3C(c3ccccc3)C12 (stereo unspecified),cell count,[1],604
same,inhibition,[1],-11.4% (inactive)
same,inhibition of aggregation,[2],21% (inactive)
same,nuclei count,[2],85%
same,inhibition,[3],-129% (inactive)
same,nuclei count,[3],145%
same,z-score,[4]; [19],0.203
same,z-score,[4]; [20],0.546
same,z-score,[4]; [21],1.46
same,inhibition,[5],1.98% (inactive)
same,fluorescence slope,[6],-0.454 (inactive)
same,NADPH fluorescence slope,[7],-5.1e-05 (inactive)
same,slope,[8],0.00521 (inactive)
same,fluorescence slope,[13],0.00509 (inactive)
same,outcome,[9],inactive
same,inhibition,[10],2.9% (inactive)
same,inhibition,[11],-5.02% (inactive)
same,inhibition,[12],6.14% (inactive)
CC[N+]1(C)CCCC(OC(=O)C(O)(c2ccccc2)c2ccccc2)C1 (stereo unspecified),cell count,[1],672
same,inhibition,[1],-11.6% (inactive)
same,inhibition of aggregation,[2],-2.7% (inactive)
same,nuclei count,[2],107%
same,inhibition,[3],-116% (inactive)
same,nuclei count,[3],119%
same,z-score,[4]; [19],1.46
same,z-score,[4]; [20],-0.0245
same,z-score,[4]; [21],-0.802
same,inhibition,[5],5.42% (inactive)
same,fluorescence slope,[6],-0.46 (inactive)
same,NADPH fluorescence slope,[7],-4.6e-05 (inactive)
same,slope,[8],0.0046 (inactive)
same,outcome,[9],inactive
same,inhibition,[10],-2.15% (inactive)
same,inhibition,[11],-2.74% (inactive)
same,inhibition,[12],37.1% (inactive)
CCCCCCn1c(O)c(C=NC2CCN(Cc3ccccc3)CC2)c(=O)[nH]c1=O,cell count,[1],592
same,inhibition,[1],-3.3% (inactive)
same,inhibition of aggregation,[2],-17.9% (inactive)
same,nuclei count,[2],112%
same,inhibition,[3],-34.2% (inactive)
same,nuclei count,[3],131%
same,z-score,[4]; [19],2
same,z-score,[4]; [20],-0.0485
same,z-score,[4]; [21],0.697
same,inhibition,[5],19.3% (inactive)
same,fluorescence slope,[6],-0.332 (inactive)
same,NADPH fluorescence slope,[7],-2.2e-05 (inactive)
same,slope,[8],0.0054 (inactive)
same,outcome,[9],inactive
same,inhibition,[10],25.8% (inactive)
same,inhibition,[11],11.7% (inactive)
same,inhibition,[12],-13.6% (inactive)
O=C(CSC1c2ccccc2-c2ccccc21)N/N=C/c1ccccc1,normalised thallium flux (F/F0 slope),[14],0.00922 (inactive)
same,normalized thallium flux,PubChem AID 1714,0.00567 (inactive)
same,normalized thallium flux,[15],0.0321 (inactive)
same,thallium flux rate (normalised fluorescence),[16],0.00741 (inactive)
same,"raw Tl+ flux slope (below DMSO = inhibition, above = activation)",[17],0.02 (inactive)
same,thallium flux slope,[18],0.0112 (active)
C[C@H]1CCCC(=O)CCCCCc2cc(O)cc(O)c2C(=O)O1,cell count,[1],593
same,inhibition,[1],-6.9% (inactive)
same,inhibition of aggregation,[2],2.6% (inactive)
same,nuclei count,[2],82.4%
same,inhibition,[3],-84.5% (inactive)
same,nuclei count,[3],116%
same,z-score,[4]; [19],1.09
same,z-score,[4]; [20],-0.366
same,z-score,[4]; [21],-0.0362
same,inhibition,[5],29.1% (inactive)
same,fluorescence slope,[6],-0.439 (inactive)
same,NADPH fluorescence slope,[7],2.4e-05 (inactive)
same,slope,[8],0.00367 (inactive)
same,outcome,[9],inactive
same,inhibition,[10],-7.02% (inactive)
same,inhibition,[11],-0.827% (inactive)
same,inhibition,[12],16.9% (inactive)
Cc1ccc2c(c1)[C@@H]1CN(C)CC[C@@H]1N2C(=O)Nc1cccc(C(F)(F)F)c1,cell count,[1],378
same,inhibition,[1],-9.8% (inactive)
same,inhibition of aggregation,[2],-11.2% (inactive)
same,nuclei count,[2],94.1%
same,inhibition,[3],-93.8% (inactive)
same,nuclei count,[3],95.7%
same,z-score,[4]; [19],1.48
same,z-score,[4]; [20],0.568
same,z-score,[4]; [21],0.647
same,inhibition,[5],-4.78% (inactive)
same,fluorescence slope,[6],-0.508 (inactive)
same,NADPH fluorescence slope,[7],-0.000528 (active)
same,slope,[8],0.0079 (inactive)
same,inhibition,[10],4.34% (inactive)
same,inhibition,[11],20.1% (inactive)
same,inhibition,[12],23.5% (inactive)
O=c1[nH]c(=O)n(-c2cccc3ccccc23)c(O)c1C=NCCCn1ccnc1,cell count,[1],430
same,inhibition,[1],2.6% (inactive)
same,inhibition of aggregation,[2],-2.6% (inactive)
same,nuclei count,[2],113%
same,inhibition,[3],-19% (inactive)
same,nuclei count,[3],71.8%
same,z-score,[4]; [19],0.0574
same,z-score,[4]; [20],-0.666
same,z-score,[4]; [21],-0.681
same,inhibition,[5],-5.95% (inactive)
same,fluorescence slope,[6],-0.411 (inactive)
same,NADPH fluorescence slope,[7],-2.1e-05 (inactive)
same,slope,[8],0.00458 (inactive)
same,fluorescence slope,[13],0.00656 (inactive)
same,outcome,[9],inactive
same,inhibition,[10],-5.53% (inactive)
same,inhibition,[11],19% (inactive)
same,inhibition,[12],17.8% (inactive)
O=C(O)CCCc1ccc(N(CCCl)CCCl)cc1,cell count,[1],498
same,inhibition,[1],-7.2% (inactive)
same,inhibition of aggregation,[2],4.2% (inactive)
same,nuclei count,[2],94.5%
same,inhibition,[3],-70% (inactive)
same,nuclei count,[3],127%
same,z-score,[4]; [19],0.122
same,z-score,[4]; [20],-0.24
same,z-score,[4]; [21],-0.885
same,inhibition,[5],12.4% (inactive)
same,fluorescence slope,[6],-0.493 (inactive)
same,NADPH fluorescence slope,[7],-0.000123 (inactive)
same,slope,[8],0.00534 (inactive)
same,inhibition,[10],5.31% (inactive) and 14% (inactive)
same,inhibition,[11],-6.04% (inactive)
same,inhibition,[12],-10.8% (inactive)
COc1ccc(OC)c(C(O)C(C)N)c1 (stereo unspecified),cell count,[1],507
same,inhibition,[1],-7.1% (inactive)
same,inhibition of aggregation,[2],7% (inactive)
same,nuclei count,[2],57.3%
same,inhibition,[3],-75.2% (inactive)
same,nuclei count,[3],108%
same,z-score,[4]; [19],-0.1
same,z-score,[4]; [20],0.202
same,z-score,[4]; [21],1.18
same,inhibition,[5],11.3% (inactive)
same,fluorescence slope,[6],-0.51 (inactive)
same,NADPH fluorescence slope,[7],-2.7e-05 (inactive)
same,slope,[8],0.0053 (inactive)
same,outcome,[9],inactive
same,inhibition,[10],8.38% (inactive) and -0.435% (inactive)
same,inhibition,[11],4.62% (inactive)
same,inhibition,[12],34.8% (inactive)

# From PubChem BioAssay
